Laboratory results reported in PMC8384837, “Expanding the binding specificity for RNA recognition by a PUF domain”.

Key:
Assay in all cases: yeast three-hybrid, YBZ-1, SC-Leu-His + 0.5 mM 3-AT, 4 days
Settings in all cases: tags: N-Gal4 AD-HA kept; label: inside an RPR1-promoter hybrid RNA with tandem MS2 sites; ssRNA
[1] = molecular target: PUM1 PUF domain R4-DYV (Homo sapiens, UniProt Q14671 828-1176, N971D;H972Y;Q975V)
How it was run: (§1)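 The interaction score is the logarithmic change in variant frequency from input to selection. It uses log2, with a pseudocount of 1 for absent variants, and frequencies came from PCR-amplified, Illumina-sequenced repeat regions. The libraries were Pumilio-1 PUF domains randomized at the three base-contacting residues per repeat, co-expressed with matching RNA elements in strain YBZ-1 (LexA–MS2 coat fusion, HIS3 reporter). Plating lasted four days on SC-Leu (input) or SC-Leu-His + 0.5 mM 3-AT (selection).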

[2] = molecular target: PUM1 PUF domain R4-PFD (Homo sapiens, UniProt Q14671 828-1176, N971P;H972F;Q975D)
How it was run: as §1

[3] = molecular target: PUM1 PUF domain R3-IWR (Homo sapiens, UniProt Q14671 828-1176, C935I;R936W;Q939R)
How it was run: as §1

[4] = molecular target: PUM1 PUF domain R8-KHN (Homo sapiens, UniProt Q14671 828-1176, N1122K;Y1123H;Q1126N)
How it was run: as §1

[5] = molecular target: PUM1 PUF domain R2-RQC (Homo sapiens, UniProt Q14671 828-1176, N899R;Y900Q;Q903C)
How it was run: as §1

[6] = molecular target: PUM1 PUF domain R8-NWF (Homo sapiens, UniProt Q14671 828-1176, Y1123W;Q1126F)
How it was run: as §1

[7] = molecular target: PUM1 PUF domain R8-SYK (Homo sapiens, UniProt Q14671 828-1176, N1122S;Q1126K)
How it was run: as §1

[8] = molecular target: PUM1 PUF domain R8-KYC (Homo sapiens, UniProt Q14671 828-1176, N1122K;Q1126C)
How it was run: as §1

[9] = molecular target: PUM1 PUF domain R5-RRT (Homo sapiens, UniProt Q14671 828-1176, C1007R;Q1011T)
How it was run: as §1

[10] = molecular target: PUM1 PUF domain R3-ARG (Homo sapiens, UniProt Q14671 828-1176, C935A;Q939G)
How it was run: as §1

[11] = molecular target: PUM1 PUF domain R5-RFA (Homo sapiens, UniProt Q14671 828-1176, C1007R;R1008F;Q1011A)
How it was run: as §1

[12] = molecular target: PUM1 PUF domain R8-PWS (Homo sapiens, UniProt Q14671 828-1176, N1122P;Y1123W;Q1126S)
How it was run: as §1

[13] = molecular target: PUM1 PUF domain R8-KYQ (Homo sapiens, UniProt Q14671 828-1176, N1122K)
How it was run: as §1

[14] = molecular target: PUM1 PUF domain R5-RFG (Homo sapiens, UniProt Q14671 828-1176, C1007R;R1008F;Q1011G)
How it was run: as §1

[15] = molecular target: PUM1 PUF domain R1-KKS (Homo sapiens, UniProt Q14671 828-1176, S863K;R864K;Q867S)
How it was run: as §1

[16] = molecular target: PUM1 PUF domain R5-RAS (Homo sapiens, UniProt Q14671 828-1176, C1007R;R1008A;Q1011S)
How it was run: as §1

[17] = molecular target: PUM1 PUF domain R3-RIA (Homo sapiens, UniProt Q14671 828-1176, C935R;R936I;Q939A)
How it was run: as §1

[18] = molecular target: PUM1 PUF domain R3-KHV (Homo sapiens, UniProt Q14671 828-1176, C935K;R936H;Q939V)
How it was run: as §1

[19] = molecular target: PUM1 PUF domain R5-KAN (Homo sapiens, UniProt Q14671 828-1176, C1007K;R1008A;Q1011N)
How it was run: as §1

[20] = molecular target: PUM1 PUF domain R5-QKN (Homo sapiens, UniProt Q14671 828-1176, C1007Q;R1008K;Q1011N)
How it was run: as §1

PUM1 PUF domain R4-PFD, sequence (Q14671 828-1176 N971P/H972F/Q975D): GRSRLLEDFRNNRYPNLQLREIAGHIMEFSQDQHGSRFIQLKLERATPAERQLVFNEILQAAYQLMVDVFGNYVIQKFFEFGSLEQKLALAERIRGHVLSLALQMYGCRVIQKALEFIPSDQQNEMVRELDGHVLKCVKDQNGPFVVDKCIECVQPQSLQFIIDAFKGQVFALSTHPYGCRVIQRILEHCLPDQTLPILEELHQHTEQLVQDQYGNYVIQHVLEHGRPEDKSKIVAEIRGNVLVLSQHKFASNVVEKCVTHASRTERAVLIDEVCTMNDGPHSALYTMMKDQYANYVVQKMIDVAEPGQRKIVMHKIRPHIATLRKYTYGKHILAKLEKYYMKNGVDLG
PUM1 PUF domain R8-KHN, sequence (Q14671 828-1176 N1122K/Y1123H/Q1126N): as the sequence (Q14671 828-1176 N971P/H972F/Q975D) above, with P144N, F145H, D148Q, N295K, Y296H, Q299N counted along it
PUM1 PUF domain R4-DYV, sequence (Q14671 828-1176 N971D/H972Y/Q975V): as the sequence (Q14671 828-1176 N971P/H972F/Q975D) above, with P144D, F145Y, D148V counted along it
PUM1 PUF domain R5-RFA, sequence (Q14671 828-1176 C1007R/R1008F/Q1011A): as the sequence (Q14671 828-1176 N971P/H972F/Q975D) above, with P144N, F145H, D148Q, C180R, R181F, Q184A counted along it
PUM1 PUF domain R5-RFG, sequence (Q14671 828-1176 C1007R/R1008F/Q1011G): as the sequence (Q14671 828-1176 N971P/H972F/Q975D) above, with P144N, F145H, D148Q, C180R, R181F, Q184G counted along it
PUM1 PUF domain R3-IWR, sequence (Q14671 828-1176 C935I/R936W/Q939R): as the sequence (Q14671 828-1176 N971P/H972F/Q975D) above, with C108I, R109W, Q112R, P144N, F145H, D148Q counted along it
PUM1 PUF domain R5-RRT, sequence (Q14671 828-1176 C1007R/Q1011T): as the sequence (Q14671 828-1176 N971P/H972F/Q975D) above, with P144N, F145H, D148Q, C180R, Q184T counted along it
PUM1 PUF domain R8-KYC, sequence (Q14671 828-1176 N1122K/Q1126C): as the sequence (Q14671 828-1176 N971P/H972F/Q975D) above, with P144N, F145H, D148Q, N295K, Q299C counted along it
PUM1 PUF domain R3-ARG, sequence (Q14671 828-1176 C935A/Q939G): as the sequence (Q14671 828-1176 N971P/H972F/Q975D) above, with C108A, Q112G, P144N, F145H, D148Q counted along it
PUM1 PUF domain R5-RAS, sequence (Q14671 828-1176 C1007R/R1008A/Q1011S): as the sequence (Q14671 828-1176 N971P/H972F/Q975D) above, with P144N, F145H, D148Q, C180R, R181A, Q184S counted along it
PUM1 PUF domain R3-RIA, sequence (Q14671 828-1176 C935R/R936I/Q939A): as the sequence (Q14671 828-1176 N971P/H972F/Q975D) above, with C108R, R109I, Q112A, P144N, F145H, D148Q counted along it
PUM1 PUF domain R8-PWS, sequence (Q14671 828-1176 N1122P/Y1123W/Q1126S): as the sequence (Q14671 828-1176 N971P/H972F/Q975D) above, with P144N, F145H, D148Q, N295P, Y296W, Q299S counted along it
PUM1 PUF domain R8-KYQ, sequence (Q14671 828-1176 N1122K): as the sequence (Q14671 828-1176 N971P/H972F/Q975D) above, with P144N, F145H, D148Q, N295K counted along it
PUM1 PUF domain R2-RQC, sequence (Q14671 828-1176 N899R/Y900Q/Q903C): as the sequence (Q14671 828-1176 N971P/H972F/Q975D) above, with N72R, Y73Q, Q76C, P144N, F145H, D148Q counted along it
PUM1 PUF domain R1-KKS, sequence (Q14671 828-1176 S863K/R864K/Q867S): as the sequence (Q14671 828-1176 N971P/H972F/Q975D) above, with S36K, R37K, Q40S, P144N, F145H, D148Q counted along it
PUM1 PUF domain R8-SYK, sequence (Q14671 828-1176 N1122S/Q1126K): as the sequence (Q14671 828-1176 N971P/H972F/Q975D) above, with P144N, F145H, D148Q, N295S, Q299K counted along it
PUM1 PUF domain R5-QKN, sequence (Q14671 828-1176 C1007Q/R1008K/Q1011N): as the sequence (Q14671 828-1176 N971P/H972F/Q975D) above, with P144N, F145H, D148Q, C180Q, R181K, Q184N counted along it
PUM1 PUF domain R3-KHV, sequence (Q14671 828-1176 C935K/R936H/Q939V): as the sequence (Q14671 828-1176 N971P/H972F/Q975D) above, with C108K, R109H, Q112V, P144N, F145H, D148Q counted along it
PUM1 PUF domain R5-KAN, sequence (Q14671 828-1176 C1007K/R1008A/Q1011N): as the sequence (Q14671 828-1176 N971P/H972F/Q975D) above, with P144N, F145H, D148Q, C180K, R181A, Q184N counted along it
PUM1 PUF domain R8-NWF, sequence (Q14671 828-1176 Y1123W/Q1126F): as the sequence (Q14671 828-1176 N971P/H972F/Q975D) above, with P144N, F145H, D148Q, Y296W, Q299F counted along it

“GGCUAGAACUAGUGGAUCCCCCGGCGCCCGGCGGCUCGAGCCCGGGUAAGUGUACAUAGUCUGCAUGCCGCCGGGCGCCAUGCCUGCAGGUCGACUCUAGAAAACAUG” was tested, and the binding signal [1] was 6.74 log2 enrichment (interaction score) and the binding signal [2] was 1.86 log2 enrichment (interaction score).
For “GGCUAGAACUAGUGGAUCCCCCGGCGCCCGGCGGCUCGAGCCCGGGUAAGUGUAAGUAGUCUGCAUGCCGCCGGGCGCCAUGCCUGCAGGUCGACUCUAGAAAACAUG”, the binding signal [3] was 4.57 log2 enrichment (interaction score).
In the case of “GGCUAGAACUAGUGGAUCCCCCGGCGCCCGGCGGCUCGAGCCCGGGUAAGGGUAAAUAGUCUGCAUGCCGCCGGGCGCCAUGCCUGCAGGUCGACUCUAGAAAACAUG”, the binding signal [4] is reported as 2.46 log2 enrichment (interaction score).
For “GGCUAGAACUAGUGGAUCCCCCGGCGCCCGGCGGCUCGAGCCCGGGUAAGUGUAAAGAGUCUGCAUGCCGCCGGGCGCCAUGCCUGCAGGUCGACUCUAGAAAACAUG”, the binding signal [5] was 4.25 log2 enrichment (interaction score).
In the case of “GGCUAGAACUAGUGGAUCCCCCGGCGCCCGGCGGCUCGAGCCCGGGUAAGCGUAAAUAGUCUGCAUGCCGCCGGGCGCCAUGCCUGCAGGUCGACUCUAGAAAACAUG”, the binding signal [6] is reported as 2.16 log2 enrichment (interaction score), the binding signal [7] is reported as 4.29 log2 enrichment (interaction score) and the binding signal [4] is reported as 5.43 log2 enrichment (interaction score). The binding signal [8] was 6.06 log2 enrichment (interaction score).
In the case of “GGCUAGAACUAGUGGAUCCCCCGGCGCCCGGCGGCUCGAGCCCGGGUAAGUGUAAAUAGUCUGCAUGCCGCCGGGCGCCAUGCCUGCAGGUCGACUCUAGAAAACAUG”, the binding signal [4] is reported as 2.21 log2 enrichment (interaction score), the binding signal [9] is reported as 0.94 log2 enrichment (interaction score) and the binding signal [3] is reported as 3.61 log2 enrichment (interaction score). The binding signal [10] was 3.94 log2 enrichment (interaction score), the binding signal [1] was 5.94 log2 enrichment (interaction score) and the binding signal [11] was 2.39 log2 enrichment (interaction score). The binding signal [8] was 2.79 log2 enrichment (interaction score), the binding signal [2] was 3.55 log2 enrichment (interaction score) and the binding signal [12] was 2.42 log2 enrichment (interaction score). For the same sequence, the binding signal [13] was 5.9 log2 enrichment (interaction score) and the binding signal [14] was 3.09 log2 enrichment (interaction score).
In the case of “GGCUAGAACUAGUGGAUCCCCCGGCGCCCGGCGGCUCGAGCCCGGGUAAGUGUAAAUUGUCUGCAUGCCGCCGGGCGCCAUGCCUGCAGGUCGACUCUAGAAAACAUG”, the binding signal [15] is reported as 5.1 log2 enrichment (interaction score).
With “GGCUAGAACUAGUGGAUCCCCCGGCGCCCGGCGGCUCGAGCCCGGGUAAGUGUUAAUAGUCUGCAUGCCGCCGGGCGCCAUGCCUGCAGGUCGACUCUAGAAAACAUG” the binding signal [16] was 3.24 log2 enrichment (interaction score), the binding signal [11] was 4.55 log2 enrichment (interaction score) and the binding signal [14] was 5.49 log2 enrichment (interaction score).
With “GGCUAGAACUAGUGGAUCCCCCGGCGCCCGGCGGCUCGAGCCCGGGUAAGUGUAAUUAGUCUGCAUGCCGCCGGGCGCCAUGCCUGCAGGUCGACUCUAGAAAACAUG” the binding signal [17] was 3.43 log2 enrichment (interaction score), the binding signal [3] was 3.7 log2 enrichment (interaction score) and the binding signal [18] was 2.96 log2 enrichment (interaction score). The binding signal [10] was 0.5 log2 enrichment (interaction score).
In the case of “GGCUAGAACUAGUGGAUCCCCCGGCGCCCGGCGGCUCGAGCCCGGGUAAGUGUCAAUAGUCUGCAUGCCGCCGGGCGCCAUGCCUGCAGGUCGACUCUAGAAAACAUG”, the binding signal [19] is reported as 5.42 log2 enrichment (interaction score), the binding signal [16] is reported as 3.03 log2 enrichment (interaction score) and the binding signal [9] is reported as 4.59 log2 enrichment (interaction score). For the same sequence, the binding signal [20] was 2.32 log2 enrichment (interaction score), the binding signal [11] was 5.36 log2 enrichment (interaction score) and the binding signal [14] was 5.07 log2 enrichment (interaction score).
“GGCUAGAACUAGUGGAUCCCCCGGCGCCCGGCGGCUCGAGCCCGGGUAAGUGUGAAUAGUCUGCAUGCCGCCGGGCGCCAUGCCUGCAGGUCGACUCUAGAAAACAUG” was tested, and the binding signal [9] was 1.02 log2 enrichment (interaction score) and the binding signal [14] was 2.66 log2 enrichment (interaction score).
In the case of “GGCUAGAACUAGUGGAUCCCCCGGCGCCCGGCGGCUCGAGCCCGGGUAAGUGUAUAUAGUCUGCAUGCCGCCGGGCGCCAUGCCUGCAGGUCGACUCUAGAAAACAUG”, the binding signal [1] is reported as 6.86 log2 enrichment (interaction score) and the binding signal [2] is reported as 5.34 log2 enrichment (interaction score).
